Each structure is given as a SMILES string. Out of some 190,000 compounds screened, about 3,100 (1.6%) were called active. The list comes from a sample in which actives are over-represented; it also holds similar structures and randomly drawn compounds. Unmarked numbers belong to inactive results. Cut-off read from the data, not from the text of the source: active = fold change above about 3.3; inconclusive = no clear call, values can overlap the other calls; inactive = below that.

The nature of this assay: activators of NF-kB expression in neurons, primary screen, cell-based, HTS (AID 1239). To be noted: human neuronal cells, NF-kB reporter expression; at 12.5 µM; hits give high values.
Consider `CC(=O)c1ccccc1NC(=O)CC1(CC(=O)O)CCCCC1`, for which the fold change was 1.2.

On to `C1=C(CCNc2ncnc3c2cnn3-c2ccccc2)CCCC1`, for which the fold change is 4.63 (active).

As for `CCN(CC(=O)Nc1ccc(Cl)c(S(=O)(=O)N(C)C)c1)Cc1nc2ccccc2c(=O)[nH]1`, the fold change was 0.79.

Consider `O=C(OCC(=O)c1cccs1)c1ccc([N+](=O)[O-])o1`, for which the fold change is 0.88.

Take `COc1ccc(/C=C/CN2CCCC(C(=O)c3cc(F)ccc3F)C2)cc1` (configuration not stated): the fold change was 1.06.

Regarding `COc1ccc(CC(=O)NC(C)CCc2ccccc2)cc1` (configuration not stated), the fold change is 1.03.

With `COc1ccc(NC(=O)c2ccc(OC)cc2)cc1`, the fold change is 4.29 (active).

With `COc1ccc(Nc2nc(-c3ccccc3)cs2)cc1`, the fold change is 12.5 (active).

On to `CS(=O)(=O)c1sc2nc(-c3ccccc3)cc(-c3ccccc3)c2c1N`, for which the fold change is 1.16.

On to `C#CCSc1nnc(-c2sc3ccccc3c2Cl)o1`, for which the fold change was 3.81 (active).

As for `CCc1nnc(NS(=O)(=O)c2ccc(NC(=S)NC(=O)c3cccs3)cc2)s1`, the fold change was 1.46.

For the compound `O=C(Cc1ccccc1)NC(=S)Nc1ccc(N2CCCCC2)cc1`, the fold change was 1.04.

For the compound `COc1ccc(C(=O)CSc2nnnn2C)c(OC)c1`, the fold change was 1.

In the case of `N=C(N)SCc1cccc2ccccc12`, the fold change was 0.88.

As to `C=CCn1nc(-c2ccccc2)c2c(C)onc2c1=O`, the fold change is 1.1.

Turning to `Cc1ccc(-c2cn(S(=O)(=O)c3cccc([N+](=O)[O-])c3)nc2N)cc1`, the fold change is 1.2.

For `O=c1oc2c(CN3CCCCC3)c(O)ccc2c2c1CCCCC2`, the fold change is 1.01.

In the case of `Cn1cc(CCC(=O)N2CCCC(C(=O)c3ccc(C(C)(C)C)cc3)C2)cn1` (configuration not stated), the fold change is 0.83.

For `COCCOC(=O)C1=C(C)NC(=O)CC1c1cc2c(cc1Br)OCO2` (configuration not stated), the fold change was 0.99.

Take `CCNc1nc(-c2cc3ccccc3o2)cs1`: the fold change was 1.19.

For the compound `CCCCCC(=O)Nc1ccc2oc(-c3ccncc3)nc2c1`, the fold change was 0.96.

Turning to `Cc1ccnc(NC(=O)c2ccc(NC(=O)c3ccco3)cc2)c1`, the fold change was 1.64.

For the compound `Cc1cc(C)c2nc(NC(=O)c3ccc4c(c3)OCO4)sc2c1`, the fold change is 1.11.

`Cc1ccnc(Nc2nc3ccccc3s2)n1`: the fold change was 4.25 (active).

Turning to `Fc1ccccc1/C=C1\CCCC2=C1Nc1ncnn1C2c1ccccc1F` (configuration not stated), the fold change was 4.05 (active).

As for `CCCC(O)(CCC)C(=O)NN(C(=O)CCl)c1cccc(C)c1`, the fold change was 0.5.

As to `O=C(NCCc1ccccc1)c1ccc(NC2=NC3CS(=O)(=O)CC3S2)cc1` (configuration not stated), the fold change was 1.1.

For the compound `CCOC(=O)N1CCN(C(=O)CSc2nc(C)nc3c2c(=O)n(C)c(=O)n3C)CC1`, the fold change was 0.96.

`COc1cc(/C=N\Nc2ccc([N+](=O)[O-])cn2)ccc1OCC(=O)O`: the fold change was 1.24.

As to `CN(Cc1ccc2nsnc2c1)Cc1nc(Cc2cccc(F)c2)no1`, the fold change is 1.05.

For `CC(=O)Nc1ccc(/C=N/NC(=O)c2cccs2)cc1`, the fold change is 3.48 (active).

As for `COCCN(C(=O)CCC(=O)Nc1nccs1)C(C(=O)NC(C)(C)C)c1ccc(Cl)cc1` (configuration not stated), the fold change is 1.27.

As to `Cc1ccc(-c2cc(C(=O)N3CCc4ccccc4C3)no2)cc1`, the fold change is 1.06.

Consider `CCN(CC(=O)NCCc1ccccc1)S(=O)(=O)c1ccccc1`, for which the fold change is 1.36.

For `Brc1ccc(C2CC(c3ccccc3)=Nc3ccccc3N2)cc1` (configuration not stated), the fold change is 3.44 (active).

Take `CN1CCCC(OC(=O)COc2ccc(Br)cc2)C1` (configuration not stated): the fold change was 1.11.

Consider `Nc1ncc(-c2cc3ccccc3oc2=O)s1`, for which the fold change is 3.48 (active).

Turning to `CCc1ccc2c(c1)C1(NN=C(c3ccccc3)S1)C(=O)N2` (configuration not stated), the fold change was 4.48 (active).

On to `CN1CCC(OC(=O)COc2ccc(Cl)cc2Cl)CC1`, for which the fold change was 1.16.

For the compound `Cc1ccnc(NC(=O)CCC(=O)N(CC(=O)NCc2ccccc2)Cc2ccco2)c1`, the fold change is 0.85.

`COc1ccc(/C=N/NC(=O)c2cccc(C(F)(F)F)c2)cc1`: the fold change was 0.86.

Consider `CCN(CC)CCNS(=O)(=O)c1ccc(/C=C/C(=O)O)cc1`, for which the fold change was 1.3.

With `CC(C)C(=O)Nc1ccc2oc(=O)ccc2c1`, the fold change is 1.14.

For the compound `CN1CCN(CC#CCC2(O)c3ccccc3-c3ccccc32)CC1`, the fold change is 1.01.

Take `Cc1c(Br)ccc(NC(=O)COc2ccccc2C(N)=O)c1C`: the fold change was 1.08.

Turning to `CC1(C)CN(c2ccc(-c3ccnc4ncnn34)cc2)C1=O`, the fold change was 1.23.

For the compound `O=C(CCC1CCCN(Cc2ccc(O)c(Cl)c2)C1)NCc1ccccc1F` (configuration not stated), the fold change was 1.07.

`CC[n+]1c(C)n(-c2ccccc2)c2ccc(NC(C)=O)cc21`: the fold change was 0.85.

`O=C(/C=C/c1ccc2c(c1)OCO2)NCc1ccc(F)cc1`: the fold change is 1.46.

In the case of `CCn1nnnc1SCC(=O)c1ccc(C)cc1C`, the fold change was 3.65 (active).

In the case of `O=C(c1cc(-c2ccccc2O)on1)N1CCCC1`, the fold change was 2.02.

With `O=C(/C=C\c1cn(-c2ccccc2)nc1-c1cccs1)N1CCOCC1`, the fold change was 0.42.

With `O=C(Nc1ccc2sc3ccccc3c(=O)c2c1)c1ccccc1Cl`, the fold change was 6.23 (active).

As for `O=C(O)CSCc1nc2ccccc2s1`, the fold change is 0.98.

As to `COc1ccccc1Cn1c(C)nnc1-c1cnn(C)c1N`, the fold change is 1.41.

In the case of `Cc1ccc2c(=O)oc(N(C)C)nc2c1`, the fold change is 0.93.

`CC(C)C(=O)OCC(=O)Nc1ccc2c(c1)CCC2`: the fold change was 1.06.

For the compound `COc1ccc(NC(=O)CSc2nc(C)cs2)cc1`, the fold change is 1.38.

On to `COc1ccccc1OCc1nc2ccccc2s1`, for which the fold change was 4.3 (active).

On to `O=C(Nc1cccc(-c2nnc(-c3ccccc3)o2)c1)C1CCCO1` (configuration not stated), for which the fold change is 0.88.

Take `CCN(C(=O)c1ccc(Br)cc1)c1ccccc1`: the fold change is 1.19.

Turning to `COc1ccc(-c2cc(C)nc3nc(N)nn23)cc1`, the fold change is 1.23.

Take `O=C(Nc1ccc2oc(-c3ccccc3F)nc2c1)c1ccco1`: the fold change is 5.05 (active).

In the case of `O=C(c1ccc(F)cc1)N1CCCC(c2nc(-c3cccs3)no2)C1` (configuration not stated), the fold change was 0.86.

For `COc1ccc(CNC(=O)COC(=O)/C=C/c2ccc(S(=O)(=O)N3CCOCC3)cc2)cc1`, the fold change is 1.

As for `COc1cccc(CNC(=O)CCC2CCCN(C(=O)c3ccoc3C)C2)c1` (configuration not stated), the fold change was 1.11.

Turning to `CC(=O)Nc1cccc(-c2csc(Nc3cccc(C)n3)n2)c1`, the fold change is 8.2 (active).

As to `C/C(CC(=O)Nc1cccc(C(F)(F)F)c1)=N\NC(=O)C(=O)NCC(C)C`, the fold change was 1.26.

For `CCC(CC)NC(=O)CSc1nnc(-c2c[nH]c3ccccc23)o1`, the fold change is 1.09.

For the compound `O=C(Nc1nc(-c2ccc(-c3ccccc3)cc2)cs1)c1cnccn1`, the fold change is 1.35.

As for `CSc1ccccc1NC(=O)CN(C)CC(=O)Nc1ccc(Cl)cc1[N+](=O)[O-]`, the fold change is 1.29.

With `Cc1ccc(C(=O)Nc2cccc3ncccc23)cc1[N+](=O)[O-]`, the fold change is 1.38.

Consider `COc1ccc2nc(SCc3ccccc3)nc(C)c2c1`, for which the fold change is 9.79 (active).

`CCOC(=O)CSc1nc(C)cc2c1C(=O)OC2`: the fold change was 1.43.

For `Cn1nc(C(F)(F)F)c2cc(C(=O)N3CCOCC3)sc21`, the fold change was 0.92.

Regarding `CNc1nc(Nc2ccc(C)c(Cl)c2)nc(N)c1[N+](=O)[O-]`, the fold change was 5.21 (active).

With `COc1ccc(OC)c(Nc2nc(-c3ccc(O)c(O)c3)cs2)c1`, the fold change is 1.32.

Turning to `COc1cc(CNCCN(C)C)ccc1OCc1c(F)cccc1Cl`, the fold change is 1.11.

Turning to `COc1cccc(/C(C)=N/Nc2ncc(Cl)cc2Cl)c1`, the fold change is 1.88.

With `COC(=O)c1sccc1NC(=O)c1csc2c1CCCC2`, the fold change was 1.41.

`S=C(Nc1cccc(Cl)c1)Nc1ccc2cn[nH]c2c1`: the fold change was 1.36.

On to `Cc1cc(Br)ccc1NC(=O)C1CCCO1` (configuration not stated), for which the fold change is 1.18.

Take `Cc1nc(-c2ccc(NC(=O)c3cccs3)cc2)cs1`: the fold change was 5.59 (active).

Take `CN(C)C(CNC(=O)c1cccc(C#N)c1)c1ccco1` (configuration not stated): the fold change was 1.15.

In the case of `CN(c1ccc(C(=O)NCc2ccccn2)cc1)S(C)(=O)=O`, the fold change was 1.11.

On to `O=C(NC(=S)Nc1cccc(-c2ccc(CO)o2)c1)c1cccs1`, for which the fold change was 10.1 (active).

Regarding `COc1ccc(C(=O)NC2CCN(C(=S)Nc3ccccc3)CC2)cc1`, the fold change was 1.12.

As to `CCOc1cccc(/C=C/c2ccc3ccccc3n2)c1OC(C)=O`, the fold change was 4.82 (active).

With `CC(C)(C)NC(=O)CN(C(=O)c1ccc(Cl)nc1)c1cccc2ccccc12`, the fold change is 0.94.

As to `O=C(NC1CCCC1)c1ccc(Br)s1`, the fold change was 1.12.

Consider `c1ccc2[nH]c(-c3nc4ccccc4[nH]3)nc2c1`, for which the fold change is 2.17.

With `Nc1ccc(-c2nnc(-c3ccc(-c4ccccc4)cc3)o2)cc1`, the fold change was 1.31.

On to `Cc1ccc(S(=O)(=O)N(NC2=NS(=O)(=O)c3ccccc32)C(=O)c2ccccc2)cc1`, for which the fold change is 1.06.

As for `Cc1nc2ccc(NC(=O)C(F)(F)F)cc2o1`, the fold change was 0.91.

For `COc1ccc(CN2CCN(Cc3cn(C)nc3-c3ccccc3)CC2CCO)c(C)c1C` (configuration not stated), the fold change was 1.01.

As for `CC(C)CC(=O)NC(=S)NCc1ccccc1`, the fold change is 1.01.

For `Cc1cccc(-n2c(O)c(C=Nc3ccccc3N)c(=O)[nH]c2=O)c1`, the fold change is 4.16 (active).

For the compound `c1ccc(Nc2nc(N3CCOCC3)c3ccccc3n2)cc1`, the fold change is 0.6.

For the compound `NC(=O)Cn1nc([N+](=O)[O-])nc1Oc1ccc(Br)cc1`, the fold change is 0.99.

`CSc1ccc(/C=N\NC(=O)COc2ccc(Cl)cc2Br)cc1`: the fold change was 1.51.

On to `CCCCCc1ccc(-c2ccc(C(=O)O)cc2)nc1`, for which the fold change was 6.88 (active).

Consider `COc1cc(NC(=S)N2CCCC(C)C2)cc(OC)c1OC` (configuration not stated), for which the fold change is 1.11.

Values taken from PubChem BioAssay AID1239 (SRMLSC, 2008).
